Measurements taken from PubChem BioAssay AID1851 (National Center for Advancing Translational Sciences (NCATS), 2009).
Where “and” joins values, the source holds several entries; their conditions need not be identical. Identical values can stand only once. Hit rate of the full screen: of about 16,000 compounds, about 2,600 (16%) were called active. Another 20% or so got no clear call; they are omitted. The call rests on the fitted dose curve; in most records, active means well fitted curve in the direction sought with a large enough effect; inconclusive means small, poorly fitted or top-dose-only effect, or effect the other way; inactive means no such curve, though single readings can be large or run the other way. The full list was thinned out, with actives kept by preference. A structure can be active in one record and inactive in another.

target: Cytochrome P450 2D6 (Homo sapiens) (UniProt P10635); test: Cytochrome panel assay with activity outcomes; conditions: recombinant CYP, pro-luciferin dealkylation, luminescence, p450-cyp2d6; series mostly up to 57.1 µM; activity, negative = inhibition: at the top concentration
On the % scale 0 is the no-effect control and ±100 the full control effect.

Chain of Cytochrome P450 2D6 (Homo sapiens) (P10635 whole entry, looked up): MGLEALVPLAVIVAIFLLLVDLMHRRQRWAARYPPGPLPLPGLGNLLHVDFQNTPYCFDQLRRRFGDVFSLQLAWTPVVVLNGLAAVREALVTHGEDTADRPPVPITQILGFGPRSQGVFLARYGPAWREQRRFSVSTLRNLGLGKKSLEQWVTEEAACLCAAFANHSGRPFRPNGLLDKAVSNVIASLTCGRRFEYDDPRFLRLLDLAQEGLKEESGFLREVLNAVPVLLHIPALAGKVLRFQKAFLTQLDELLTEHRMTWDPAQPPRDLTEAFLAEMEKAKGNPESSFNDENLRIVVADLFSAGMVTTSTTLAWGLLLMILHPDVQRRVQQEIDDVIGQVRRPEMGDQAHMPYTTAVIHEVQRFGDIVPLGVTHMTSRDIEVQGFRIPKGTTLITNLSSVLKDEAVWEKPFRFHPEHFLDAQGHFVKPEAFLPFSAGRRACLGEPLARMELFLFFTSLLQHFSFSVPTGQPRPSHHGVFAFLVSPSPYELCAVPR

Row | Compound | activity, negative = inhibition | AC50
1 | O=C(NCP(=O)(O)O)c1cccnc1 | -2.73% [at 11.4 µM] (inactive) | 
2 | c1ccc(CCN2CCOCC2)nc1 | 13.9% [at 11.4 µM] (inactive) | 
3 | Cc1cc(C)cc(NC(=S)NC2CC3CCC(C2)N3Cc2ccco2)c1 (centres undefined) |  | 17.8 µM (active)
4 | CC1(C)[C@@H]2CC[C@]1(C)CN(CCC[N+](C)(C)C)C2 | 2.02% [at 11.4 µM] (inactive) | 
5 | c1ccc2c(c1)Sc1ccccc1N2C[C@H]1CN2CCC1CC2 |  | 0.398 µM (active)
6 | Cc1ccc(-c2nc3ccccc3c(=O)n2-c2ncccc2C)cc1 | -10.4% (inactive) | 
7 | C[C@@]12CC(=O)[C@H]3[C@@H](CCC4=CC(=O)CC[C@]43C)[C@H]1CCC2=O | 2.29% [at 25.6 µM] (inactive) | 
8 | Fc1ccc(C(OCCN2CCN(C/C=C\c3ccccc3)CC2)c2ccc(F)cc2)cc1 |  | 7.94 µM (active)
9 | C[C@H]1CC[C@@]2(NC1)O[C@@H]1C[C@H]3[C@@H]4CC=C5C[C@@H](O)CC[C@]5(C)[C@@H]4CC[C@]3(C)[C@@H]1[C@@H]2C | 2.22% [at 25.6 µM] (inactive) | 
10 | COc1cc(/C=N/NC(=O)CN2CC(c3ccccc3)CC2=O)ccc1OC(=O)N(C)C (centres undefined) | -1.46% (inactive) | 
11 | N#CCCN | 1.7% (inactive) | 
12 | O=C(CCCN1CCC2(CC1)C(=O)NCN2c1ccccc1)c1ccc(F)cc1 |  | 2.51 µM (active) and 1 µM (active) and 1.58 µM (active)
13 | CN1C2CCC1/C(=C\c1ccccc1)C(=O)/C2=C\c1ccccc1 |  | 0.158 µM (active)
14 | COc1ccc(C2SCC(=O)Nc3c2c(C)nn3-c2ccccc2)cc1OC (centres undefined) | 1.57% (inactive) | 
15 | C[C@@H](C(=O)OC1C[C@H]2CC[C@@H](C1)N2C)c1ccc(Br)cc1 (some centres undefined) |  | 3.98 µM (active)
16 | C[C@]12N[C@@H](Cc3ccccc31)c1ccccc12 |  | inactive and 79.4 nM (active) and 5.01 µM (active)
17 | N[C@H](Cc1ccc2oc3cc(=O)c4ccccc4c-3nc2c1)C(=O)O | -14.6% [at 11.4 µM] (inactive) | 
18 | COc1cccc(-c2nc(CS(=O)CC(=O)N3CCC4(CC3)OCCO4)c(C)o2)c1 (centres undefined) | 0.248% (inactive) | 
19 | C[C@H]1C(=O)O[C@@H]2CCN3CC=C(COC(=O)[C@@](C)(O)[C@@]1(C)O)[C@H]23 | 6.81% [at 25.6 µM] (inactive) | 
20 | CC[C@@](O)(C(=O)O)c1cc2n(c(=O)c1CO)Cc1cc3ccccc3nc1-2 | 10.4% [at 11.4 µM] (inactive) | 
21 | COC1=C(C)C(=O)c2c(c(COC(N)=O)c3n2C[C@@H]2[C@@H]3N2C)C1=O (some centres undefined) |  | 1.58 µM (active)
22 | CCOC(=O)C1Cc2c([nH]c3ccccc23)CN1 (centres undefined) |  | 12.6 µM (active)
23 | CC[n+]1c(/C=C/N(C)c2ccccc2)sc2ccc(Cl)cc21 |  | 0.0112 µM (active)
24 | COc1c2c(cc3c1OCO3)CCN(C)C2 |  | 3.98 µM (active)
25 | O=C(Oc1ccc(S(=O)(=O)F)cc1F)c1ccccc1Cl | 12.8% [at 11.4 µM] (inactive) | 

Row | Compound | activity, negative = inhibition | AC50
26 | CC(=O)O[C@H]1CC[C@@]2(C)[C@@H](CC[C@H]3[C@H]2CC(=O)[C@@]2(C)[C@@H]3C[C@H]3CC(C)=CC(=O)[C@H]32)C1 | 2.72% [at 11.4 µM] (inactive) | 
27 | CC(C)[C@H](CO)Nc1nc(Nc2cccc(Cl)c2)c2ncn(C(C)C)c2n1 | 2.72% (inactive) | 
28 | Cn1ccnc1 | 7.17% (inactive) | 
29 | O=[N+]([O-])c1ccc(N2CCNCC2)cc1NCC1CCCO1 (centres undefined) | -5.92% (inactive) | 
30 | C=CCN1C(=O)c2ccccc2Sc2ccc(C(=O)N3CCC4(CC3)OCCO4)cc21 | -5.85% (inactive) | 
31 | CC(=O)O[C@H]1CC[C@@]2(C)[C@@H](CC[C@H]3[C@H]2CC(=O)[C@]2(C)[C@@H]3C[C@@H](N3CC3)[C@H]2C(C)=O)C1 | -8.74% [at 11.4 µM] (inactive) | 
32 | NC(=NCCc1ccc(I)cc1)SCCCc1cnc[nH]1 | 9.29% (inactive) | 
33 | CN1C[C@H](C(=O)N[C@@]2(C)O[C@@]3(O)[C@H]4CCCN4C(=O)[C@@H](Cc4ccccc4)N3C2=O)C=C2c3cccc4[nH]cc(c34)C[C@@H]21 | -1.39% [at 11.4 µM] (inactive) | 
34 | CC1=C(O)C(=O)[C@H]2O[C@@H]2C1=O | 3.35% (inactive) | 
35 | CCCN(CCC)[C@@H]1CCc2c(OC)cccc2[C@@H]1C | 5.27% (inactive) | 
36 | CC[C@H](C)C(=O)O[C@@H]1[C@H](O)[C@@H]2[C@H](CN3C[C@@H](C)CC[C@@H]3[C@@]2(C)O)[C@@H]2C[C@@]34O[C@@]5(O)[C@@H](OC(=O)[C@](C)(O)CC)CC[C@@]3(C)[C@H]5[C@H](OC(C)=O)[C@@H](OC(C)=O)[C@H]4[C@]12O | 9.64% [at 25.6 µM] (inactive) | 
37 | O=[N+]([O-])c1cc(-c2ccc([As](=O)(O)O)cc2)ccc1[As](=O)(O)O | 14% [at 11.4 µM] (inactive) | 
38 | CN1C[C@@H](CS(=O)(=O)N(C)C)C[C@H]2c3cccc4c3c(cn4C)C[C@@H]21 |  | 3.98 µM (active)
39 | C[C@@H](N)Cn1ccc2cc(F)c(Cl)cc21 | -5.27% (inactive) | 
40 | NC[C@@H](O)CSP(=O)(O)O | 3.14% [at 11.4 µM] (inactive) | 
41 | CC[C@H]1CN2CC[C@@H]1C[C@H]2[C@@H](O)c1ccnc2ccc(OC)cc12 |  | 3.16 µM (active)
42 | O=c1c(O)c(-c2ccc(O)c(O)c2)oc2cc(O)cc(O)c12 |  | inactive
43 | NC[C@@H](Cc1ccccc1)P(=O)(O)O | -3.95% [at 11.4 µM] (inactive) | 
44 | CCOC(=O)c1[nH]c(C)c(C(=O)N2CCC3(CC2)OCCO3)c1C | 8.23% (inactive) | 
45 | CC(C)NC(=O)N1CCC2(CC1)CCN(C(=O)Oc1ccccc1)CC2 | -2.03% (inactive) | 
46 | CC(C)(O)/C=C\C(=O)[C@](C)(O)[C@H]1[C@H](O)C[C@]2(C)[C@@H]3CC=C4[C@@H](C=C(O)C(=O)C4(C)C)[C@]3(C)C(=O)C[C@@]12C | -2.8% [at 11.4 µM] (inactive) | 
47 | O=C1c2ccccc2-c2cc([N+](=O)[O-])c([N+](=O)[O-])cc21 |  | 3.16 µM (active)
48 | Cc1nccc2c1[nH]c1ccccc12 |  | 10 µM (active)
49 | NS(=O)(=O)c1cc([C@@]2(O)NC(=O)c3ccccc32)ccc1Cl | 4.03% [at 25.6 µM] (inactive) | 
